Compound activity deposited in PubChem by National Center for Advancing Translational Sciences (NCATS).
Pol iota inh = DNA polymerase iota (human) inhibition; Potency, µM (doses to about 115 µM), without a hit: at the highest dose activity, negative = inhibition, usual class: inhibitors; Q9UNA4; actives 1% (n = 390,000); Pol iota fluorescent replication assay, 10 min; AID 588590
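Pol iota at 10 nM preincubated 15 min with compounds at room temperature; reaction started with fluorescent substrate, 50 nM final. Fluorescence read kinetically at 0 and 10 min; buffer-only wells as negative control.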
WRN helicase inh = inhibitors of human WRN helicase | Potency, µM (series often up to 114 µM), inactives show at the top dose activity change, negative = inhibition, hits mostly inhibitors | actives 0.46% (n = 360,000) | WRN helicase unwinding, fluorescent forked duplex, kinetic | AID 651768; also: % is scaled to controls: 0 for no effect and ±100 for the full control effect; nearly all actives have a fitted effect of over 55% in size
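Enzyme (20 nM final) and test compound sit together 15 min at room temperature before substrate addition. Substrate is a single-forked duplex oligonucleotide (100 nM) labelled with fluorophore and quencher, with 2 mM ATP; helicase unwinding raises red fluorescence, read kinetically.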
FEN1 inhibitor = blocks human flap endonuclease 1; Recombinant FEN1 flap cleavage, fluorescence, 15 min; Potency, µM (highest dose often 114 µM), without a hit: at the top dose activity change, negative = inhibition, usual class: inhibitors; actives 0.35% (n = 390,000); P39748; also: % is scaled to controls: 0 for no effect and ±100 for the full control effect; nearly all actives have a fitted effect of over 65% in size
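Enzyme 10 nM, 15 min RT preincubation with compound; start with substrate 50 nM final; reads at 0 and 15 min; qHTS titration, four-parameter Hill fit.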
Pol eta inh-1 = DNA polymerase eta (human) inhibition; AID 588591; Potency, µM (top dose mostly 114 µM), inactives show top-dose activity change, negative = inhibition, most hits filed as inhibitors; recombinant Pol eta, fluorescent DNA replication assay; actives 1.2% (n = 390,000); Q9Y253; also: % is scaled to controls: 0 for no effect and ±100 for the full control effect
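Pol eta at 10 nM preincubated with compounds 15 min at room temperature; reaction started with fluorescent substrate (50 nM final) and read kinetically at 0 and 10 min.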
Pol kappa inh-1 = blocks human DNA polymerase kappa activity. Q9UBT6. purified Pol kappa, fluorescent DNA synthesis assay, 10 min. Potency, µM (series often up to 107 µM), for the others: top-dose activity, negative = inhibition, actives largely listed as inhibitors. actives 0.53% (n = 400,000). AID 588579; also: % is scaled to controls: 0 for no effect and ±100 for the full control effect
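Enzyme at 10 nM met test compounds for 15 min at room temperature. Substrate addition (50 nM final) began the reaction, which was monitored by fluorescence at 0 and 10 min.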
POLB inh = DNA polymerase beta (human) inhibition | P06746 | Pol beta primer extension/strand displacement, fluorescence kinetic | Potency, µM (highest dose often 114 µM), for inactives: at the top dose activity change, negative = inhibition, actives largely listed as inhibitors | actives 1.3% (n = 340,000); also: % is scaled to controls: 0 for no effect and ±100 for the full control effect
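Human Pol beta at 10 nM; strand-displacement substrate 50 nM final. Compound exposure 15 min at room temperature before start, reaction 10 min at room temperature.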
Pol kappa inh-2 = confirmation of human DNA polymerase kappa inhibitors; shares compounds with Pol eta inh-1; purified Pol-kappa, fluorescent strand-displacement substrate; Potency, µM, most hits filed as inhibitors; actives 76% (n = 920)
Pol eta inh-2 = Pol eta (human) inhibition, cherry-pick confirmation; actives 64% (n = 2,600); Potency, µM, actives largely listed as inhibitors; shares compounds with Pol eta inh-1; Pol eta primer extension, TAMRA/BHQ fluorescence, 10 min
* marks the source's active call; other numbers are inactive results; ? = inconclusive; . = no result given; [ ] = remark or other dose. Most compounds without a hit are left out; they make up all but 2.4% or so of the library. Calls follow the shape of the dose curve; as a rule, active = well fitted curve in the direction sought with a large enough effect; inconclusive = small, poorly fitted or top-dose-only effect, or another doubt; inactive = no such curve, though single readings can be large; an effect the other way counts as inactive or inconclusive. Potency is read from the fitted curve at half-maximal effect.

SMILES	Pol iota inh	WRN helicase inh	FEN1 inhibitor	Pol eta inh-1	Pol kappa inh-1	POLB inh	Pol eta inh-2	others
Cc1ccc(CNC(=O)c2ccc(-c3nc(CS(=O)(=O)c4ccc(C)cc4)c(C)o3)cc2)cc1	16%	.	-3%	-1%	-8%	14%	.
CN(CC(=O)Nc1ccc(F)cc1)C(=O)c1cc(-c2ccco2)nc2ccccc12	16µM*	?	10%	40µM*	?	.	?
O=C(COCc1cc(-c2cccs2)on1)N1CCN(c2ccc(F)cc2)CC1	18%	.	-17%	0%	-4%	-3%	.
Nc1c(C=C2C=CC(=O)C=C2)c(=O)nc2sc(CC(=O)N3CCOCC3)nn12	-26%	-7%[11.6 µM]	9%	?	-32%	34%	76*
O=C(Nc1ccc(Cl)cn1)c1cc2c(s1)-c1ccccc1OC2	11%	-5%	-17%	-2%	4%	19%	.
O=C(COc1ccccc1)Nc1ccc(S(=O)(=O)NCc2ccco2)cc1	?	-32%[57.1 µM]	2%	18µM*	?	45µM*	?
COC1=CC(=Cc2c(N)n3nc(CC(=O)N4CCOCC4)sc3nc2=O)C=C(OC)C1=O	22µM*	?	-20%	20µM*	79µM*	?	?
CC(C)(CO)C(O)C(=O)NCCCC(=O)O (centres undefined)	.	.	.	.	2%[19.4 µM]	.	.
COc1ccc(CCN2C(=O)CN(C3CCCCCC3)C(=O)C2c2ccc(Cl)cc2)cc1OC (centres undefined)	16%	.	-16%	-19%	-3%[60.1 µM]	3%	.
Cc1ccc([C@@H]2CC=C(C(=O)O)[C@H](c3ccc(C(C)(C)C)cc3)N2S(=O)(=O)c2ccc(C)cc2)cc1	?	-20%	-8%	89µM*	-12%	.	.	Pol kappa inh-2=?
O=Cc1cc2cc3c(cc2nc1Cl)OCCO3	37%	9%	5%	8%	1%	4%	.
Cc1ccc(-n2nc(CO)c(C(=O)NC(C)CCCc3ccccc3)n2)cc1C (centres undefined)	8%	.	-2%	-15%	-17%	-3%	.
CCOc1ccccc1CNCCSc1nnnn1C	-6%	.	11%	-11%	-4%	1%	.
Cc1cc(Br)ccc1NC(=O)c1coc(=O)c2ccccc12	-9%	.	15%	3%	-7%	7%	.
COc1ccc(/C=C/C(=O)NCC(=O)N=Nc2c(O)[nH]c3ccc([N+](=O)[O-])cc23)cc1	34%	-11%[11.6 µM]	?	35µM*	-6%	50µM*	.	Pol kappa inh-2=84*
CCOc1ccc(NC(=O)Cc2csc(COc3cccc(C)c3)n2)cc1	1%	.	0%	-18%	-38%	49%	.
O=C(CN1C(=O)c2ccccc2S1(=O)=O)Nc1ncc(Cl)cc1Cl	?	?	-10%	22µM*	?	.	30*
Cc1ccc(S(=O)(=O)N2[C@@H](c3ccc(C(C)(C)C)cc3)C(C(=O)O)=CC[C@H]2c2cccs2)cc1	7%	-5%	0%	-7%	-19%	.	.
Cc1ccnc(NC(=O)COC(=O)c2ccc(F)cc2F)n1	?	-21%	16%	45µM*	-44%	1%	?
CC1=NOC(=O)/C1=C\c1ccc(-c2ccc(Br)cc2C(=O)O)o1	?	50µM*	-11%	40µM*	79µM*	13µM*	.	Pol kappa inh-2=34*
Cc1cc(C(Br)(Br)Br)nc2ccccc12	?	.	-17%	.	-16%	.	.
Cc1ccc(Cl)c2c1N[C@@H](c1ccc(C(=O)O)cc1)[C@H]1CC=C[C@@H]21	32µM*	.	-34%	?	32µM*	16µM*	?	Pol kappa inh-2=75*
